The full data set covers some 7,900 targets. This sample favours those with a hit. About 0.6% of all pairs of compound and target were hits.
How the values were obtained:
Test in all cases: log2 fold change, soluble protein after heating vs DMSO (PISA); higher = thermal stabilisation; K562 cells, 10 uM, 30 min; active = over 0.2 and 3.5 SD of the protein, either way, in both replicates (recomputed)
[1] = compound: C#Cc1cccc(Nc2ncnc3cc(OCCOC)c(OCCOC)cc23)c1 [erlotinib]
In short: (§1)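 K562 cells at 2×10^6 cells/mL were treated with 10 μM compound for 30 min. Aliquots were heated for 3 min across 48°C-58°C, pooled, and extracted in PBS with 0.5% NP-40 at 4°C; soluble protein was the supernatant after 21,000xg for 90 min. Soluble protein was quantified by TMTpro 16plex LC-MS/MS with channel sums equalised, and reported as log2 fold change in thermal stability against DMSO controls, with values from duplicates.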

[2] = compound: C/C(=N\NC(=O)C1=CC(=CC=C1)S(=O)(=O)N2CCOCC2)/C3=C(C=CC(=C3)Cl)O
In short: as §1

[3] = compound: C1=CC(=C(C=C1Cl)C2=NC3=NC=CN=C3C(=N2)NC4=CC=NC=C4)F
In short: as §1

[4] = compound: C1=CC(=CC=C1C2=NC3=C(N2)C=C(C=C3)C(=O)N)OC4=CC=C(C=C4)Cl
In short: as §1

[5] = compound: C1=CC2=C(C=CC(=C2)/C=C\3/C(=O)NC(=NCC4=CC=CS4)S3)N=C1
In short: as §1

[6] = compound: C1=CC2=NC=CN=C2C=C1/C=C/3\C(=O)NC(=O)S3
In short: as §1

[7] = compound: C1=CC=C(C=C1)C2=NC(=C(N2)C3=CC=NC=C3)C4=CC(=C(C=C4)Cl)O
In short: as §1

[8] = compound: C1=CC=C2C(=C1)C3=NNC4=CC=CC(=C43)C2=O
In short: as §1

[9] = compound: C1CCN(C1)C(=O)NC2=CC=CC(=C2)NC3=NC=C(C(=N3)NCCC4=CN=CN4)Br
In short: as §1

[10] = compound: C1CN(CCC1(CC2=CC=C(C=C2)Cl)N)C3=NC=NC4=C3C=CN4
In short: as §1

[11] = compound: C1COCCN1CCN2C3=CC=CC=C3N=C2NC(=O)C4=CC(=CC=C4)[N+](=O)[O-] [IRAK-1-4 Inhibitor I]
In short: as §1

[12] = compound: C=CC(=O)N1CCC[C@@H](n2nc(-c3ccc(Oc4ccccc4)cc3)c3c(N)ncnc32)C1 [ibrutinib]
In short: as §1

[13] = compound: CC(=O)c1cnc2ccc(-c3cc(Cl)c(O)c(Cl)c3)nc2c1N[C@H]1CC[C@H](CN(C)C)CC1
In short: as §1

[14] = compound: CC(C)(C)Cn1c(N)nc2ccc(-c3[nH]c(C(C)(C)C)nc3-c3ccc(F)cc3)nc21 [ralimetinib]
In short: as §1

[15] = compound: CC(C)(O)CC(=O)NCCn1ccc2ncnc(Nc3ccc(Oc4cccc(C(F)(F)F)c4)c(Cl)c3)c21
In short: as §1

[16] = compound: CC(C)C1=C2N=C(C=C(N2N=C1)NCC3=CC=CC=C3)NCCCCCCN
In short: as §1

[17] = compound: CC(C)C[C@@H](C=O)NC(=O)[C@H](CC(C)C)NC(=O)[C@H](CC(C)C)NC(=O)OCc1ccccc1
In short: as §1

[18] = compound: CC(C)N(C[C@H]1O[C@@H](n2cnc3c(N)ncnc32)[C@H](O)[C@@H]1O)[C@H]1C[C@@H](CCc2nc3cc(C(C)(C)C)ccc3[nH]2)C1 [pinometostat]
In short: as §1

[19] = compound: CC1=C(C(CC(=O)N1)C2=CC=C(C=C2)C(F)(F)F)C(=O)NC3=C(C=C4C(=C3)C=NN4)F
In short: as §1

[20] = compound: CC1=C(C2=C(C=C1)C(=O)C3=CC=CC=C3N2CCCN)C
In short: as §1

Measured: log2 fold change

PRUNE1 (UniProt Q86TP1)
Chain of UniProt Q86TP1 (Q86TP1 whole entry, looked up): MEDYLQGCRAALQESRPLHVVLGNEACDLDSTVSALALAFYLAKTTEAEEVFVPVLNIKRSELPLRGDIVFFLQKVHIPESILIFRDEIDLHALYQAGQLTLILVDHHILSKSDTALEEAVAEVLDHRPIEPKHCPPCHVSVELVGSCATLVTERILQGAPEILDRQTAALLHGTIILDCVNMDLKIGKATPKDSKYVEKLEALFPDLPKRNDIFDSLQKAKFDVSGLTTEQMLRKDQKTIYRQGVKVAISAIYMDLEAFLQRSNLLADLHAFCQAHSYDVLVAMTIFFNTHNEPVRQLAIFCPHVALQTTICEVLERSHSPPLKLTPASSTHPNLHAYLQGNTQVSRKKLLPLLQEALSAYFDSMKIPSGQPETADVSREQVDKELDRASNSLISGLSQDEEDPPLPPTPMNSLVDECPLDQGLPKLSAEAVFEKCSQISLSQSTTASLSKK
inactive: [1] 0.002 | [2] 0.063 | [3] 0.062 | [4] 0.03 | [5] -0.034 | [6] -0.016 | [7] 0.051 | [8] 0.045 | [9] -0.079 | [10] -0.005 | [11] 0.049 | [12] -0.058 | [13] 0.012 | [14] 0.017 | [15] -0.037 | [16] -0.129 | [17] 0.04 | [18] 0.08 | [19] -0.019 | [20] -0.021

PHKA2 (UniProt P46019)
Chain of UniProt P46019 (P46019 whole entry, looked up): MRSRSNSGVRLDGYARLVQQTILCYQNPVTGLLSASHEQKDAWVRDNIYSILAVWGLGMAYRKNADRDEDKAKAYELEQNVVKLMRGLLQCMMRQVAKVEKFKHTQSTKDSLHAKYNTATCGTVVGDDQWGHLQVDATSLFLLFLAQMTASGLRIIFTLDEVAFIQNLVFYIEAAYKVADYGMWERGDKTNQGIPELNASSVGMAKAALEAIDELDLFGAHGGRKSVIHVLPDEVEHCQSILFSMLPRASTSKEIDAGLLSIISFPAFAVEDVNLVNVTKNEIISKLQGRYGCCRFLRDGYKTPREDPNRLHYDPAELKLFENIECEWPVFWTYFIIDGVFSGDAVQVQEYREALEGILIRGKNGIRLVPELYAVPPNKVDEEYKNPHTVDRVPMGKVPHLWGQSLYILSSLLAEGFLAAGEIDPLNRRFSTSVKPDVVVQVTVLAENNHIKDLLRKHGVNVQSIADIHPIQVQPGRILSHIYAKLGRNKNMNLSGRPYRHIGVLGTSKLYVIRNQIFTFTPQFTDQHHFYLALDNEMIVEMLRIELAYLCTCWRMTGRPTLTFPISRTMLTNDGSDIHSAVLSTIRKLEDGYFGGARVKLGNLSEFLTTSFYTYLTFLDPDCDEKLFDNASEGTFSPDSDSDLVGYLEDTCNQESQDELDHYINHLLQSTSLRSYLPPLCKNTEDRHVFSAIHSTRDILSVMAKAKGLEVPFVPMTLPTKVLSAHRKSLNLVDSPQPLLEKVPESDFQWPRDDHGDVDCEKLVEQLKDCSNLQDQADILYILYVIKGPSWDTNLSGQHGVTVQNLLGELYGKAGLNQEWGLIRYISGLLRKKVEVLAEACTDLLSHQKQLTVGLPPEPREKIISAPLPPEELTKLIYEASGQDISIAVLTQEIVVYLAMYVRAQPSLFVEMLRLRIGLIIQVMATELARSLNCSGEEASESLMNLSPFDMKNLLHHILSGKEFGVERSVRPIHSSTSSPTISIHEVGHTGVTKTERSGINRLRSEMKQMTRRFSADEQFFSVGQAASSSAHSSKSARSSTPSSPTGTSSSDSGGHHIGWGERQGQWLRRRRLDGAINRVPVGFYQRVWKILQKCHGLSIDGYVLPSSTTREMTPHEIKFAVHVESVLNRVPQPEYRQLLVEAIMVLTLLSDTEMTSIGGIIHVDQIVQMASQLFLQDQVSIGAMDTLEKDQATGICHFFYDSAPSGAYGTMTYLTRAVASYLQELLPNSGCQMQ
inactive: [1] -0.077 | [2] 0.029 | [3] 0.041 | [4] -0.008 | [5] -0.011 | [6] 0.041 | [7] -0.028 | [8] -0.026 | [9] 0.004 | [10] 0.004 | [11] 0.053 | [12] -0.095 | [13] 0.049 | [14] 0.011 | [15] -0.1 | [16] -0.143 | [17] 0.065 | [18] 0.138 | [19] 0.176 | [20] 0.028

PISD (UniProt Q9UG56)
Chain of UniProt Q9UG56 (Q9UG56 whole entry, looked up): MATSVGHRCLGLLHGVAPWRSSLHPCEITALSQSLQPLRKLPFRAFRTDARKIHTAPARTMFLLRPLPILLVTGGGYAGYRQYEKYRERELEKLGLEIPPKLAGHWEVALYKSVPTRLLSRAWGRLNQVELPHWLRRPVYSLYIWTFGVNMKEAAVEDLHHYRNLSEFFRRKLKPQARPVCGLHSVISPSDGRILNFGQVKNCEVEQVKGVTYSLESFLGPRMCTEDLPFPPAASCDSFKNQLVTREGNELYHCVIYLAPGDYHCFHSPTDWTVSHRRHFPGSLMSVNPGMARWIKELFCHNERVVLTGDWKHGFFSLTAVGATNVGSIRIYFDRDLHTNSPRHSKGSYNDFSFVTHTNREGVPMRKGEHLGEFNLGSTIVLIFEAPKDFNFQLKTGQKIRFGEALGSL
inactive: [1] -0.021 | [2] -0.055 | [3] 0.026 | [4] 0.089 | [5] 0.034 | [6] 0.023 | [7] 0.02 | [8] 0.058 | [9] 0.009 | [10] -0.004 | [11] -0.013 | [12] -0.038 | [13] -0.068 | [14] 0.02 | [15] -0.066 | [16] 0.001 | [17] 0.005 | [18] -0.013 | [19] -0.039 | [20] 0.147

PRKAR2A (UniProt P13861)
Chain of UniProt P13861 (P13861 whole entry, looked up): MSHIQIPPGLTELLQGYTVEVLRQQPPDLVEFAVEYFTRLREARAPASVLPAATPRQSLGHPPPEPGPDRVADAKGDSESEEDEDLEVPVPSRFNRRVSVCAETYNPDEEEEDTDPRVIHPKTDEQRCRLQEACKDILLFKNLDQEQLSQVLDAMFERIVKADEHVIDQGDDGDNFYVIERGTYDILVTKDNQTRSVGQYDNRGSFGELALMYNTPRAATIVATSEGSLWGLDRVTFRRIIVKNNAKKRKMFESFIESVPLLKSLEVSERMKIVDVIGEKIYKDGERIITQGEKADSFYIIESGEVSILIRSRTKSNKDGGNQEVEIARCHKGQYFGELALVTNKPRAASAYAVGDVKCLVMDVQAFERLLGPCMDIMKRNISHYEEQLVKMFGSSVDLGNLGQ
active: [10] -0.486 | [13] -0.696
inactive: [1] -0.002 | [2] 0.013 | [3] -0.024 | [4] 0.062 | [5] 0.082 | [6] -0.005 | [7] -0.021 | [8] -0.004 | [9] -0.177 | [11] 0.006 | [12] 0.013 | [14] 0.047 | [15] -0.036 | [16] -0.002 | [17] -0.023 | [18] 0.074 | [19] -0.06 | [20] 0.058

PPID (UniProt Q08752)
Chain of UniProt Q08752 (Q08752 whole entry, looked up): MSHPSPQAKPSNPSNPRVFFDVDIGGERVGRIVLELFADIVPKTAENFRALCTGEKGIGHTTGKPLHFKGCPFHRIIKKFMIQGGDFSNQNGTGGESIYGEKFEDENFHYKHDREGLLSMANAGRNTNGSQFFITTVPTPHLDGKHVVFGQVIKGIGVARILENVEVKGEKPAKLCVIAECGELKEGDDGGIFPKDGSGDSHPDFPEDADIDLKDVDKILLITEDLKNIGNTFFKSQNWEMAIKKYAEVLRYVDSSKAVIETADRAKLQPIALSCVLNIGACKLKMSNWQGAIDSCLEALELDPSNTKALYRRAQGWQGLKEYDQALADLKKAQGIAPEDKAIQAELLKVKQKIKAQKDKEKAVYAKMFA
inactive: [1] 0.114 | [2] 0.111 | [3] -0.01 | [4] -0.021 | [5] 0.075 | [6] 0.007 | [7] 0.095 | [8] 0.021 | [9] -0.076 | [10] -0.118 | [11] -0.141 | [12] -0.057 | [13] -0.013 | [14] 0.103 | [15] -0.152 | [16] -0.238 | [17] 0.053 | [18] 0.105 | [19] -0.006 | [20] 0.022

PPT1 (UniProt P50897)
Chain of UniProt P50897 (P50897 whole entry, looked up): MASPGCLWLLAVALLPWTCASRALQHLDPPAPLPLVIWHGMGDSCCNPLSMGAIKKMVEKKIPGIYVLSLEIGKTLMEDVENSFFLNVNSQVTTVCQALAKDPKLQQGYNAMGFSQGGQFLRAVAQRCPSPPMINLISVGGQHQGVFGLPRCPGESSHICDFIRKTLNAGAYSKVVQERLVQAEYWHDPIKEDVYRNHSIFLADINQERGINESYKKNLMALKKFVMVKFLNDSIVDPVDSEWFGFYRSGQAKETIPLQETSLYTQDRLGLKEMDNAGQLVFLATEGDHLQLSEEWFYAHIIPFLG
inactive: [1] 0.01 | [2] -0.011 | [3] 0.018 | [4] -0.003 | [5] 0.04 | [6] 0.007 | [7] 0.01 | [8] 0.024 | [9] 0.036 | [10] -0.009 | [11] 0.041 | [12] 0.049 | [13] 0.008 | [14] -0.072 | [15] 0.039 | [17] 0.048 | [18] -0.036 | [19] 0.018 | [20] -0.06
active: [16] -0.406

POMK (UniProt Q9H5K3)
Chain of UniProt Q9H5K3 (Q9H5K3 whole entry, looked up): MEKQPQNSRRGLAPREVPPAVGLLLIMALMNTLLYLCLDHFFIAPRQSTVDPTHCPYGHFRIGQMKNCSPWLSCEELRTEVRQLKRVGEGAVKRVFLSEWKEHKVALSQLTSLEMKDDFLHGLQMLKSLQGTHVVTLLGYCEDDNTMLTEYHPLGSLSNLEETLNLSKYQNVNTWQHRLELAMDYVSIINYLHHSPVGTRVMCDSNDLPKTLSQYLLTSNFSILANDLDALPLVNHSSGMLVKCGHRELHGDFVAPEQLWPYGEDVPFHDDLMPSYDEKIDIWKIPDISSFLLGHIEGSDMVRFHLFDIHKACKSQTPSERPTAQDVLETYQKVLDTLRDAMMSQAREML
inactive: [1] -0.091 | [2] -0.007 | [3] 0.019 | [4] 0.005 | [5] -0.01 | [6] 0.071 | [7] 0.005 | [8] -0.019 | [9] 0.006 | [10] 0.005 | [11] 0.046 | [12] -0.036 | [13] -0.042 | [14] 0.032 | [15] -0.024 | [16] -0.23 | [17] 0.027 | [18] 0.094 | [19] -0.009 | [20] 0.042

PSMB4 (UniProt P28070)
Chain of UniProt P28070 (P28070 whole entry, looked up): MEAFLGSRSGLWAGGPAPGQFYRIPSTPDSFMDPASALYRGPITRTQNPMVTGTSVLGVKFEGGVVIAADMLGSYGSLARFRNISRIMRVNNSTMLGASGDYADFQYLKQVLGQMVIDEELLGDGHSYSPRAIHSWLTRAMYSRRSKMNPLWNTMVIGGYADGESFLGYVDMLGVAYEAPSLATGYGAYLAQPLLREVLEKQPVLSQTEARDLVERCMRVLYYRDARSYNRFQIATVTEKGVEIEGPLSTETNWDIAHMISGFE
inactive: [1] -0.056 | [2] -0.024 | [3] -0.003 | [4] 0.001 | [5] -0.024 | [6] -0.035 | [7] -0.028 | [8] 0.001 | [9] 0.008 | [10] 0.037 | [11] -0.021 | [12] 0.006 | [13] 0.044 | [14] -0.008 | [15] 0.045 | [16] 0.065 | [17] -0.043 | [18] 0.03 | [19] 0.013 | [20] 0.018
